# The supplement of paper PMC8728848
# The sample as a whole holds a higher share of the strongest signals than the screen did.
# B1: Di AAL2 (Agrocybe aegerita) (protein)
# chain: MTSNVITQDLPIPVASRGFADIVGFGLDGVVIGRNAVNLQPFLAVKNFAQNAGGWLTTKHVRLIADTTGTGKGDIVGFGNAGVYVSVNNGKNTFADPPKMVIANFGYDAGGWRVEKHLRYLADIRKIGRADIIGFGEKGVLVSRNNGGLNFGPATLVLKDFGYDAGGWRLDRHLRFLADVTGNGHLDIVGFGDKHVFISRNNGDGTFAPAKSVIDNFCIDAGGWKIGDHPRFVADLTGDGTADIIGCGKAGCWVALNNGGGVFGQVKLVINDFGTDKGWQAAKHPRFIADLTGNGRGDVVGFGNAGVYVALNNGDGTFQSAKLVLKDFGVQQGWTVSKHRRFVVDLTGDGCADIIGFGEKETLVSYNDGKGNFGPVKALTNDFSFSGGKWAPETTVCWMANLDSSRHPAPAPMTSNVITQDLPIPVASRGFADIVGFGLDGVVIGRNAVNLQPFLAVKNFAQNAGGWLTTKHVRLIADTTGTGKGDIVGFGNAGVYVSVNNGKNTFADPPKMVIANFGYDAGGWRVEKHLRYLADIRKIGRADIIGFGEKGVLVSRNNGGLNFGPATLVLKDFGYDAGGWRLDRHLRFLADVTGNGHLDIVGFGDKHVFISRNNGDGTFAPAKSVIDNFCIDAGGWKIGDHPRFVADLTGDGTADIIGCGKAGCWVALNNGGGVFGQVKLVINDFGTDKGWQAAKHPRFIADLTGNGRGDVVGFGNAGVYVALNNGDGTFQSAKLVLKDFGVQQGWTVSKHRRFVVDLTGDGCADIIGFGEKETLVSYNDGKGNFGPVKALTNDFSFSGGKWAPETTVCWMANLDSSRH
# What was measured:
# Experiment in all cases: glycan array binding signal (z-score within array); higher = stronger binding
# Details in all cases: glycan notation: IUPAC condensed, linker removed
# [1] = target: GlcNAc(b1-3)Gal(b1-4)GlcNAc(b1-2)[GlcNAc(b1-3)Gal(b1-4)GlcNAc(b1-6)]Man(a1-6)[GlcNAc(b1-3)Gal(b1-4)GlcNAc(b1-2)Man(a1-3)]Man(b1-4)GlcNAc(b1-4)GlcNAc
# How it was run: (§1)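 Glycan array binding is given as a within-array Z-score, which can be read as non-binding when negative. The arrays, 3228 of them, came from the Consortium for Functional Glycomics database and were retained only where the protein sequence was available. Z-scores were averaged across arrays of the same protein sequence at different concentrations or buffers and across linkers.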
# [2] = target: GlcNAc(b1-3)Gal(b1-4)GlcNAc(b1-3)Gal(b1-4)GlcNAc(b1-2)Man(a1-3)[GlcNAc(b1-3)Gal(b1-4)GlcNAc(b1-3)Gal(b1-4)GlcNAc(b1-2)Man(a1-6)]Man(b1-4)GlcNAc(b1-4)GlcNAc
# How it was run: as §1
# [3] = target: GlcNAc(b1-3)Gal(b1-4)GlcNAc(b1-3)Gal(b1-4)GlcNAc(b1-2)Man(a1-3)[GlcNAc(b1-3)Gal(b1-4)GlcNAc(b1-3)Gal(b1-4)GlcNAc(b1-2)Man(a1-6)]Man(b1-4)GlcNAc(b1-4)[Fuc(a1-6)]GlcNAc
# How it was run: as §1
# [4] = target: GlcNAc(b1-3)Gal(b1-4)GlcNAc(b1-3)Gal(b1-4)GlcNAc(b1-2)[GlcNAc(b1-3)Gal(b1-4)GlcNAc(b1-3)Gal(b1-4)GlcNAc(b1-6)]Man(a1-6)[GlcNAc(b1-3)Gal(b1-4)GlcNAc(b1-3)Gal(b1-4)GlcNAc(b1-2)Man(a1-3)]Man(b1-4)GlcNAc(b1-4)[Fuc(a1-6)]GlcNAc
# How it was run: as §1
# [5] = target: GlcNAc(b1-3)Gal(b1-4)GlcNAc(b1-3)Gal(b1-4)GlcNAc(b1-3)Gal(b1-4)GlcNAc(b1-2)Man(a1-3)[GlcNAc(b1-3)Gal(b1-4)GlcNAc(b1-3)Gal(b1-4)GlcNAc(b1-3)Gal(b1-4)GlcNAc(b1-2)Man(a1-6)]Man(b1-4)GlcNAc(b1-4)GlcNAc
# How it was run: as §1
# [6] = target: GlcNAc(b1-3)Gal(b1-4)GlcNAc(b1-3)Gal(b1-4)GlcNAc(b1-3)Gal(b1-4)GlcNAc(b1-2)Man(a1-3)[GlcNAc(b1-3)Gal(b1-4)GlcNAc(b1-3)Gal(b1-4)GlcNAc(b1-3)Gal(b1-4)GlcNAc(b1-2)Man(a1-6)]Man(b1-4)GlcNAc(b1-4)[Fuc(a1-6)]GlcNAc
# How it was run: as §1
# [7] = target: GlcNAc(b1-3)Gal(b1-4)GlcNAc(b1-3)Gal(b1-4)GlcNAc(b1-3)Gal(b1-4)GlcNAc(b1-2)[GlcNAc(b1-3)Gal(b1-4)GlcNAc(b1-3)Gal(b1-4)GlcNAc(b1-3)Gal(b1-4)GlcNAc(b1-6)]Man(a1-6)[GlcNAc(b1-3)Gal(b1-4)GlcNAc(b1-3)Gal(b1-4)GlcNAc(b1-3)Gal(b1-4)GlcNAc(b1-2)Man(a1-3)]Man(b1-4)GlcNAc(b1-4)[Fuc(a1-6)]GlcNAc
# How it was run: as §1
# [8] = target: GlcNAc(b1-3)Gal(b1-4)GlcNAc(b1-3)Gal(b1-4)GlcNAc(b1-3)Gal(b1-4)GlcNAc(b1-3)Gal(b1-4)GlcNAc(b1-2)Man(a1-3)[GlcNAc(b1-3)Gal(b1-4)GlcNAc(b1-3)Gal(b1-4)GlcNAc(b1-3)Gal(b1-4)GlcNAc(b1-3)Gal(b1-4)GlcNAc(b1-2)Man(a1-6)]Man(b1-4)GlcNAc(b1-4)GlcNAc
# How it was run: as §1
# [9] = target: GlcNAc(b1-3)Gal(b1-4)GlcNAc(b1-3)Gal(b1-4)GlcNAc(b1-3)Gal(b1-4)GlcNAc(b1-3)Gal(b1-4)GlcNAc(b1-2)Man(a1-3)[GlcNAc(b1-3)Gal(b1-4)GlcNAc(b1-3)Gal(b1-4)GlcNAc(b1-3)Gal(b1-4)GlcNAc(b1-3)Gal(b1-4)GlcNAc(b1-2)Man(a1-6)]Man(b1-4)GlcNAc(b1-4)[Fuc(a1-6)]GlcNAc
# How it was run: as §1
# [10] = target: GlcNAc(b1-3)Gal(b1-4)GlcNAc(b1-3)Gal(b1-4)GlcNAc(b1-3)Gal(b1-4)GlcNAc(b1-3)Gal(b1-4)GlcNAc(b1-2)[GlcNAc(b1-3)Gal(b1-4)GlcNAc(b1-3)Gal(b1-4)GlcNAc(b1-3)Gal(b1-4)GlcNAc(b1-3)Gal(b1-4)GlcNAc(b1-6)]Man(a1-6)[GlcNAc(b1-3)Gal(b1-4)GlcNAc(b1-3)Gal(b1-4)GlcNAc(b1-3)Gal(b1-4)GlcNAc(b1-3)Gal(b1-4)GlcNAc(b1-2)Man(a1-3)]Man(b1-4)GlcNAc(b1-4)[Fuc(a1-6)]GlcNAc
# How it was run: as §1
# [11] = target: Man(a1-3)[Man(a1-6)]Man(a1-6)[Man(a1-3)]Man(b1-4)GlcNAc(b1-4)GlcNAc
# How it was run: as §1
# [12] = target: Man(a1-3)[Man(a1-6)]Man(b1-4)GlcNAc(b1-4)[Fuc(a1-6)]GlcNAc
# How it was run: as §1
# [13] = target: Neu5Ac(a2-3)Gal(b1-3)[Neu5Ac(a2-6)]GlcNAc(b1-3)[Fuc(a1-3)[Gal(b1-4)]GlcNAc(b1-6)]Gal(b1-4)Glc
# How it was run: as §1
# [14] = target: Neu5Ac(a2-3)Gal(b1-4)GlcNAc(b1-6)GalNAc
# How it was run: as §1
# [15] = target: Neu5Ac(a2-3)Gal(b1-4)[Fuc(a1-3)]GlcNAc(b1-6)[Gal(b1-3)]GalNAc
# How it was run: as §1
# [16] = target: Neu5Ac(a2-3)[GalNAc(b1-4)]Gal(b1-4)GlcNAc(b1-3)GalNAc
# How it was run: as §1
# [17] = target: Neu5Ac(a2-6)Gal(b1-4)GlcNAc(b1-2)Man(a1-3)[GlcNAc(b1-4)][Neu5Ac(a2-6)Gal(b1-4)GlcNAc(b1-2)Man(a1-6)]Man(b1-4)GlcNAc(b1-4)GlcNAc
# How it was run: as §1
# [18] = target: Neu5Ac(a2-6)Gal(b1-4)GlcNAc(b1-3)[Neu5Ac(a2-6)Gal(b1-4)GlcNAc(b1-6)]GalNAc
# How it was run: as §1
# [19] = target: Neu5Ac(a2-6)GlcNAc(b1-4)GlcNAc(b1-4)GlcNAc
# How it was run: as §1
# [20] = target: Neu5Ac(a2-8)Neu5Ac(a2-3)[GalNAc(b1-4)]Gal(b1-4)Glc
# How it was run: as §1
# [21] = target: Neu5Ac(a2-8)Neu5Ac(a2-8)Neu5Ac(a2-3)[Gal(b1-3)GalNAc(b1-4)]Gal(b1-4)Glc
# How it was run: as §1
# [22] = target: Neu5Ac(a2-8)Neu5Ac(a2-8)Neu5Ac(a2-3)[GalNAc(b1-4)]Gal(b1-4)Glc
# How it was run: as §1
binder,measurement,setting,value
B1,glycan array binding signal (z-score),[1],5.83
same,glycan array binding signal (z-score),[2],3.47
same,glycan array binding signal (z-score),[3],3.72
same,glycan array binding signal (z-score),[4],5.12
same,glycan array binding signal (z-score),[5],5.42
same,glycan array binding signal (z-score),[6],4.23
same,glycan array binding signal (z-score),[7],5.39
same,glycan array binding signal (z-score),[8],5.42
same,glycan array binding signal (z-score),[9],5.09
same,glycan array binding signal (z-score),[10],5.69
same,glycan array binding signal (z-score),[11],-0.333
same,glycan array binding signal (z-score),[12],-0.327
same,glycan array binding signal (z-score),[13],-0.313
same,glycan array binding signal (z-score),[14],-0.218
same,glycan array binding signal (z-score),[15],-0.336
same,glycan array binding signal (z-score),[16],-0.285
same,glycan array binding signal (z-score),[17],-0.319
same,glycan array binding signal (z-score),[18],-0.251
same,glycan array binding signal (z-score),[19],-0.302
same,glycan array binding signal (z-score),[20],-0.29
same,glycan array binding signal (z-score),[21],-0.297
same,glycan array binding signal (z-score),[22],-0.284
